Compounds without any hit were thinned out: in the full panel of roughly 79,000, 15% have a hit. Values without a mark were called inactive. The source made the active and inactive calls. Cut-off read from the data, not from the text of the source: active = growth inhibition above about 70%; inactive = the rest.
What was measured:
[1] = NCI Yeast Anticancer Drug Screen. Data for the rad50 strain (AID 155);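 note: 0% = growth of vehicle-only cultures of the same strain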; conditions: S. cerevisiae rad50 strain growth inhibition, stronger effect = higher value
How it was run: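 Inhibition values express reduced yeast growth in compound-treated cultures relative to vehicle-treated controls.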

[2] = NCI Yeast Anticancer Drug Screen. Data for the mec2-1 strain (AID 157); conditions: S. cerevisiae mec2-1 strain, stronger effect = higher value
How it was run: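 Growth inhibition is read against vehicle-treated controls after compound exposure of the mec2-1 yeast strain, which is defective in DNA damage repair or cell cycle control.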

[3] = NCI Yeast Anticancer Drug Screen. Data for the sgs1 mgt1 strain (AID 161);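 note: 0% = growth of cultures given vehicle only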; conditions: S. cerevisiae sgs1 mgt1 strain, stronger effect = higher value
How it was run: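 Yeast cells carrying a defined DNA-repair defect were exposed to test compounds. Growth inhibition was measured relative to vehicle-treated controls.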

[4] = NCI Yeast Anticancer Drug Screen. Data for the cln2 rad14 strain (AID 165);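 note: 0% = growth equal to vehicle treated cultures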; conditions: S. cerevisiae cln2 rad14 strain, stronger effect = higher value
How it was run: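 Growth inhibition, relative to vehicle-treated controls, is the read-out. The test organism is a yeast strain with defined genetic alterations, cln2 rad14.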

[5] = NCI Yeast Anticancer Drug Screen. Data for the bub3 strain (AID 167); conditions: S. cerevisiae bub3 mutant strain, stronger effect = higher value
How it was run: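 Steps: expose the mutant yeast strain to compound; grow alongside vehicle-treated cultures; measure growth; express inhibition against the vehicle cultures.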

[6] = NCI Yeast Anticancer Drug Screen. Data for the mlh1 rad18 strain (AID 175); conditions: S. cerevisiae mlh1 rad18 strain growth inhibition, stronger effect = higher value
How it was run: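 Cells of a genetically altered yeast strain, deficient in DNA damage repair, were treated with compound. Their growth was then compared with that of vehicle-treated cultures to give inhibition.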

[7] = at 5.0 µM (retest, dose inferred, filed as 0.5)
[8] = at 50.0 µM (retest, dose inferred, filed as 5.0)

Row | Structure (SMILES) | growth inhibition [1, 7] | growth inhibition [1, 8] | growth inhibition ([1]; at 50.0 µM) | growth inhibition [2, 7] | growth inhibition [2, 8] | growth inhibition ([2]; at 50.0 µM) | growth inhibition [3, 7] | growth inhibition [3, 8] | growth inhibition ([3]; at 50.0 µM) | growth inhibition [4, 7] | growth inhibition [4, 8] | growth inhibition ([4]; at 50.0 µM) | growth inhibition [5, 7] | growth inhibition [5, 8] | growth inhibition ([5]; at 50.0 µM) | growth inhibition [6, 7] | growth inhibition [6, 8] | growth inhibition ([6]; at 50.0 µM)
1 | NC(=O)C1CCCN1C(=O)C1CCCN(Cc2cc(CN3CCCC(C(=O)N4CCCC4C(N)=O)C3)cc(CN3CCCC(C(=O)N4CCCC4C(N)=O)C3)c2)C1 (stereo not given) | 2% | 9% | 78.1% (active) | -5% | -21% | 40.7% | -1% | -8% | 59.5% | -2% | 3% | 16.9% | -23% | 2% | 48.8% | -7% | -1% | 28.6%
2 | CCC(N)C(O)C(C)C (stereo not given) | -1% | 10% | 71.7% (active) | -1% | 1% | 2.6% | -3% | 2% | 14.3% | -2% | -2% | -10.6% | 3% | 17% | 13.2% | -1% | 3% | 10.6%
3 | Nc1ccc(C(=O)NN2C(=O)C(Cl)C2c2cc(Br)cc(Br)c2O)cc1 (stereo not given) | -3% | 64% | 96.2% (active) | -12% | 80% (active) | 94.2% (active) | -3% | 91% (active) | 93.7% (active) | -20% | 76% (active) | 89% (active) | 10% | 54% | 98.2% (active) | 5% | 85% (active) | 94.7% (active)
4 | N=C1c2ccccc2-c2ccccc21 | 49% | 49% | 66% | 22% | 17% | 37.2% | 10% | 11% | 40.2% | 12% | 3% | 12.1% | 19% | 24% | 22.9% | 21% | 21% | 26.8%
5 | CCOC(=O)Cc1csc2[n+]1C(=O)/C(=C/c1ccc(OC)c(OC)c1)S2 | -11% | 11% | 95.2% (active) | -14% | 10% | 94.2% (active) | -11% | 14% | 94.2% (active) | -1% | 8% | 93% (active) | -22% | -2% | 95.7% (active) | -17% | 17% | 93% (active)
6 | O=C1C=CC(=O)N1CCc1ccccc1 | -33% | 97% (active) | 99.5% (active) | -31% | 98% (active) | 99.5% (active) | -34% | 98% (active) | 99.3% (active) | -10% | 98% (active) | 99.3% (active) | -45% | 98% (active) | 99.3% (active) | -90% | 97% (active) | 99.2% (active)
7 | COc1ccc(NS(=O)(=O)c2ccc(N=Cc3c4ccccc4nc4cc(Cl)ccc34)cc2)nn1 | 23% | -9% | 94.2% (active) | 14% | -5% | 91.8% (active) | 17% | -8% | 95.6% (active) | 5% | -6% | 36.9% | 22% | -4% | 52.2% | 13% | -4% | 95.8% (active)
8 | Cc1ccc(N2C(=O)C(C)SC2=S)cc1Cl (stereo not given) | 2% | -4% | 86.2% (active) | -1% | -1% | 51.9% | 1% | -25% | 94.7% (active) | -2% | -2% | 13.7% | -4% | 1% | 48% | -5% | 1% | 93.5% (active)
9 | CC12CCC(c3sc(N)c(C#N)c31)C2(C)C (stereo not given) | -14% | -34% | 39% | -2% | -25% | 60.2% | -13% | -4% | 34.5% | 3% | 1% | 13.8% | -15% | -20% | 31.7% | -36% | -9% | 43.8%
10 | N#CS/C=C/SC#N | 99% (active) | 99% (active) | 99.5% (active) | 100% (active) | 100% (active) | 99.5% (active) | 99% (active) | 99% (active) | 99.5% (active) | 99% (active) | 100% (active) | 99.1% (active) | 100% (active) | 99% (active) | 99% (active) | 99% (active) | 100% (active) | 99.5% (active)

Reference: PubChem BioAssay (NCI)
